# Values joined by “and” are separate entries in the source; they are usually repeats but may differ in a detail not shown here. Equal values may be shown once. Read-outs that look alike come from different tables or passages of the source.
# Legend:
# Details in all cases: concentration: 1 μM, replicates: in singlicate, n = 1
# PRKCI = tested on: PRKCI
# PRKCQ = tested on: PRKCQ
# PRKD1 = tested on: PRKD1
# PRKD2 = tested on: PRKD2
# PRKD3 = tested on: PRKD3
# PRKG1 = tested on: PRKG1
# PRKG2 = tested on: PRKG2
# PRKR = tested on: T1, PRKR
# T1 construct: gene EIF2AK2
# PRKX = tested on: PRKX
# PRP4 = tested on: PRP4
# PYK2 = tested on: T2, PYK2
# T2 construct: gene PTK2B
# QSK = tested on: QSK
# RAF1 = tested on: RAF1
# RET = tested on: RET
# RIOK1 = tested on: RIOK1
# RIOK2 = tested on: RIOK2
# RIOK3 = tested on: RIOK3
# RIPK1 = tested on: RIPK1
# RIPK2 = tested on: RIPK2
# RIPK4 = tested on: RIPK4
# 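Further: KINOMEscan kinase panel screen.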
smiles,measurement,setting,value
Nc1nc(-c2ccc3c(N)n[nH]c3c2)cc(N2CCCC2)n1 [GSK2227430],%Inh,PRKCI,0%
same,%Inh,PRKCQ,18%
same,%Inh,PRKD1,0%
same,%Inh,PRKD2,0%
same,%Inh,PRKD3,13%
same,%Inh,PRKG1,0%
same,%Inh,PRKG2,75%
same,%Inh,PRKR,0%
same,%Inh,PRKX,1%
same,%Inh,PRP4,46%
same,%Inh,PYK2,20%
same,%Inh,QSK,0%
same,%Inh,RAF1,0%
same,%Inh,RET,0%
same,%Inh,RIOK1,48%
same,%Inh,RIOK2,2%
same,%Inh,RIOK3,56%
same,%Inh,RIPK1,0%
same,%Inh,RIPK2,0%
same,%Inh,RIPK4,11%
Cn1ccc2ncnc(Oc3ccc(NC(=O)Nc4ccncc4)c(Cl)c3)c21,%Inh,PRKCI,0%
same,%Inh,PRKCQ,0%
same,%Inh,PRKD1,14%
same,%Inh,PRKD2,0%
same,%Inh,PRKD3,0%
same,%Inh,PRKG1,3%
same,%Inh,PRKG2,0%
same,%Inh,PRKR,0%
same,%Inh,PRKX,0%
same,%Inh,PRP4,14%
same,%Inh,PYK2,0%
same,%Inh,QSK,0%
same,%Inh,RAF1,12%
same,%Inh,RET,1%
same,%Inh,RIOK1,0%
same,%Inh,RIOK2,0%
same,%Inh,RIOK3,23%
same,%Inh,RIPK1,0%
same,%Inh,RIPK2,0%
same,%Inh,RIPK4,0%
CCn1cnc2c(N)ncnc21 [GW345098],%Inh,PRKCI,13%
same,%Inh,PRKCQ,0%
same,%Inh,PRKD1,9%
same,%Inh,PRKD2,0%
same,%Inh,PRKD3,23%
same,%Inh,PRKG1,13%
same,%Inh,PRKG2,0%
same,%Inh,PRKR,0%
same,%Inh,PRKX,0%
same,%Inh,PRP4,1%
same,%Inh,PYK2,8%
same,%Inh,QSK,13%
same,%Inh,RAF1,3%
same,%Inh,RET,0%
same,%Inh,RIOK1,30%
same,%Inh,RIOK2,6%
same,%Inh,RIOK3,8%
same,%Inh,RIPK1,11%
same,%Inh,RIPK2,1%
same,%Inh,RIPK4,6%
CN(C1=C(c2ccccc2)C(=O)NC1=O)c1ccccc1 [SB-334860],%Inh,PRKCI,33%
same,%Inh,PRKCQ,7%
same,%Inh,PRKD1,0%
same,%Inh,PRKD2,14%
same,%Inh,PRKD3,25%
same,%Inh,PRKG1,0%
same,%Inh,PRKG2,16%
same,%Inh,PRKR,17%
same,%Inh,PRKX,2%
same,%Inh,PRP4,0%
same,%Inh,PYK2,0%
same,%Inh,QSK,0%
same,%Inh,RAF1,18%
same,%Inh,RET,0%
same,%Inh,RIOK1,0%
same,%Inh,RIOK2,4%
same,%Inh,RIOK3,0%
same,%Inh,RIPK1,30%
same,%Inh,RIPK2,44%
same,%Inh,RIPK4,20%
Cl.Cl.Cl.Fc1ccc(-c2ncn(C3CCNCC3)c2-c2ccnc(Nc3ccccc3)n2)cc1 [SB-238039],%Inh,PRKCI; 1 µM,53% and 34%
same,%Inh,PRKCQ; 1 µM,20% and 50%
same,%Inh,PRKD1; 1 µM,96.5% and 91.3%
same,%Inh,PRKD2; 1 µM,95.3% and 91.8%
same,%Inh,PRKD3; 1 µM,88% and 90.8%
same,%Inh,PRKG1; 1 µM,3% and 0%
same,%Inh,PRKG2; 1 µM,0% and 28%
same,%Inh,PRKR; 1 µM,0% and 3%
same,%Inh,PRKX,0%
same,%Inh,PRP4; 1 µM,32% and 0%
same,%Inh,PYK2; 1 µM,0% and 12%
same,%Inh,QSK,0%
same,%Inh,RAF1; 1 µM,18% and 8%
same,%Inh,RET; 1 µM,8% and 20%
same,%Inh,RIOK1; 1 µM,11% and 52%
same,%Inh,RIOK2,0%
same,%Inh,RIOK3; 1 µM,3% and 32%
same,%Inh,RIPK1; 1 µM,35% and 0%
same,%Inh,RIPK2; 1 µM,76% and 65%
same,%Inh,RIPK4; 1 µM,13% and 42%
NCCNS(=O)(=O)c1ccc(-c2ccnc3[nH]ccc23)cc1 [GSK977617],%Inh,PRKCI; 1 µM,56% and 47%
same,%Inh,PRKCQ; 1 µM,86% and 70%
same,%Inh,PRKD1; 1 µM,49% and 33%
same,%Inh,PRKD2; 1 µM,51% and 23%
same,%Inh,PRKD3; 1 µM,45% and 33%
same,%Inh,PRKG1; 1 µM,97.6% and 96.7%
same,%Inh,PRKG2; 1 µM,98.6% and 98%
same,%Inh,PRKR; 1 µM,52% and 42%
same,%Inh,PRKX; 1 µM,94.7% and 92.2%
same,%Inh,PRP4; 1 µM,28% and 20%
same,%Inh,PYK2; 1 µM,31% and 21%
same,%Inh,QSK; 1 µM,6% and 15%
same,%Inh,RAF1; 1 µM,2% and 0%
same,%Inh,RET; 1 µM,28% and 19%
same,%Inh,RIOK1; 1 µM,91.4%
same,%Inh,RIOK2; 1 µM,93.8% and 88%
same,%Inh,RIOK3; 1 µM,78% and 84%
same,%Inh,RIPK1; 1 µM,9% and 8%
same,%Inh,RIPK2,0%
same,%Inh,RIPK4; 1 µM,50% and 29%
O=c1cc(N2CCOCC2)nc2n(Cc3cccc4ccccc34)ccn12 [GSK2333389],%Inh,PRKCI,7%
same,%Inh,PRKCQ,0%
same,%Inh,PRKD1,0%
same,%Inh,PRKD2,0%
same,%Inh,PRKD3,23%
same,%Inh,PRKG1,10%
same,%Inh,PRKG2,0%
same,%Inh,PRKR,0%
same,%Inh,PRKX,26%
same,%Inh,PRP4,2%
same,%Inh,PYK2,17%
same,%Inh,QSK,7%
same,%Inh,RAF1,0%
same,%Inh,RET,80%
same,%Inh,RIOK1,8%
same,%Inh,RIOK2,47%
same,%Inh,RIOK3,0%
same,%Inh,RIPK1,0%
same,%Inh,RIPK2,0%
same,%Inh,RIPK4,0%
CC(=O)Nc1ccc(COc2ccc(Nc3ccnc4cc(-c5ccccn5)ccc34)cc2)cc1.Cl [GW440148],%Inh,PRKCI,15%
same,%Inh,PRKCQ,0%
same,%Inh,PRKD1,18%
same,%Inh,PRKD2,14%
same,%Inh,PRKD3,0%
same,%Inh,PRKG1,0%
same,%Inh,PRKG2,8%
same,%Inh,PRKR,27%
same,%Inh,PRKX,12%
same,%Inh,PRP4,27%
same,%Inh,PYK2,0%
same,%Inh,QSK,0%
same,%Inh,RAF1,5%
same,%Inh,RET,2%
same,%Inh,RIOK1,13%
same,%Inh,RIOK2,0%
same,%Inh,RIOK3,35%
same,%Inh,RIPK1,22%
same,%Inh,RIPK2,93.2%
same,%Inh,RIPK4,19%
CC(C)(CN)c1nc(-c2ccc(Cl)c(O)c2)c(-c2ccncc2)[nH]1.O=C(O)C(F)(F)F [SB-477794],%Inh,PRKCI; 1 µM,97.5% and 97.8%
same,%Inh,PRKCQ; 1 µM,75% and 76%
same,%Inh,PRKD1; 1 µM,92.4% and 93.9%
same,%Inh,PRKD2; 1 µM,89% and 91.8%
same,%Inh,PRKD3,100%
same,%Inh,PRKG1; 1 µM,0% and 20%
same,%Inh,PRKG2; 1 µM,0% and 10%
same,%Inh,PRKR; 1 µM,0% and 12%
same,%Inh,PRKX; 1 µM,21% and 22%
same,%Inh,PRP4; 1 µM,69% and 33%
same,%Inh,PYK2; 1 µM,0% and 17%
same,%Inh,QSK; 1 µM,91.5% and 86%
same,%Inh,RAF1; 1 µM,98.5% and 95.1%
same,%Inh,RET,99.9%
same,%Inh,RIOK1; 1 µM,0% and 1%
same,%Inh,RIOK2,0%
same,%Inh,RIOK3,0%
same,%Inh,RIPK1; 1 µM,2% and 0%
same,%Inh,RIPK2; 1 µM,92.7% and 90%
same,%Inh,RIPK4; 1 µM,36% and 5%
C[C@@H](Oc1cc(-n2cnc3ccc(NC(=O)NC(C)(C)C)cc32)sc1C(N)=O)c1ccccc1Cl [GSK346294],%Inh,PRKCI,0%
same,%Inh,PRKCQ,15%
same,%Inh,PRKD1,2%
same,%Inh,PRKD2,14%
same,%Inh,PRKD3,24%
same,%Inh,PRKG1,3%
same,%Inh,PRKG2,15%
same,%Inh,PRKR,0%
same,%Inh,PRKX,21%
same,%Inh,PRP4,43%
same,%Inh,PYK2,0%
same,%Inh,QSK,0%
same,%Inh,RAF1,0%
same,%Inh,RET,24%
same,%Inh,RIOK1,56%
same,%Inh,RIOK2,0%
same,%Inh,RIOK3,34%
same,%Inh,RIPK1,21%
same,%Inh,RIPK2,14%
same,%Inh,RIPK4,4%
